Source: the supplement of paper PMC6555819

tested on: VDR:RXRa (NR concentration 270 nM, RXRa partner concentration 90 nM); assay: PBM binding z-score (relative to random genomic background probes); higher = stronger binding; sequences stand for … in GC…GCGATTGACAGCGTAGAATGAAGG
Experimental: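 Protein-binding microarray (Agilent 4x180K custom design, double-stranded 60-nt probes: 5' GC cap, 34-nt variable region, 24-nt constant primer region; full probe sequence given). Purified or IVT nuclear receptor:RXRα heterodimers (3:1 NR:RXRα, mostly 270:90 nM) or homodimers were incubated for 1 h in PBS with 2% milk and no ligand, then detected with Alexa488 antibodies. Fluorescence from o1-orientation probes (~5 replicates averaged) was converted to z-scores against 500 random hg19 background probes. Variable regions are seed direct-repeat (DR0–DR5) sites, all their single-nucleotide variants and half-site ablations.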

Row | Sequence | PBM binding z-score
1 | ATATGTAGGTTACATCCGGGTCATTCAGGCTATG | 4.26
2 | TTACCAAGGTGAAAGGTTGTTGATGCACGCCTTG | 1.15
3 | CCTCCTGGGCCAAAAAGGTCATTGATGCCGATAA | 4.94
4 | CCTATTGGGCCAAAGGTCATTGATTCCAATGCTC | 4.66
5 | ATATGTTGGTTATCGGGTCATTCAGTTTGCGCAT | 4.86
6 | CTCGAGAGGTCGTGCTCAGGTGAGTATACCAAAC | 3.37
7 | TCATATAGGCAAACAGGTGAAAGTCCGTAAGTTA | 0.719
8 | GGAACGAGGGCAAGTTGATAGAAGAGTTTGATGG | 0.975
9 | GCATATAGGTAATATAAGGTGAAAGTCCGATTGT | 0.397
10 | CAAACTAGGTGACAGAGGTCAAAGTCCGTGCGTA | 6.42
11 | TCATAGAGGTAAAGGTGAAAGTCGAACGATATGA | 0.788
12 | GCTAGCAGGCCATTTGGGTCACTAAATGACGGGC | 0.655
13 | CAAACTAAGTCACGAAAGGTCAAAGTCGAATGAC | 5.34
14 | CCAGACGGGTGAGAAGGTAACTCAGCCTCGATTA | -0.516
15 | GGGACGAGGGCAAGTTGATAGCAGAGTTTGATGG | 1.29
16 | TCTGCTAGGTCAGTAGGTCAGCTAACGAGCTGCC | 0.994
17 | TCAAGTTGGTCACGGAGGTCACACACGACGGGTA | 5.67
18 | TCGGCTAGGTCAGTTGGTCAGCTAACGAGCTGCC | 0.16
19 | CCTCGGAGGACAGAAGGTCAGAGCCGTCCGCTTT | 0.934
20 | TAGCCTAGGTCATGCTGGCCAGTATAGTGTCGGC | 2.04

Row | Sequence | PBM binding z-score
21 | TAGCCTAGGTCGTGCGGGCCAGTATAGTGTCGGC | 0.148
22 | CCGACTGGGGCAAAGGTTGCCATACTCAGTACGA | 0.133
23 | TTACCAAGGCGAGCTGAGGTCGTTGATCCAACTC | 1.63
24 | CCTACTGGGCCACGGAAGGTCATTGATTCAGTGA | 2.83
25 | CCGACTGGGGCACAAAGGTTACCATACCATCCGG | 1.73
26 | ACAAACAGGTGAGTGAAGGTAACTCAGCTGGACG | -0.124
27 | CGTCCAAGGTCAAAGGACAGTGAAGAGATGACGG | 3.76
28 | CCTGCTAGGTCCATGGTCAGCTAAAGCAGCTCGC | -0.591
29 | TAGCCTCGGTCAGATCGGGCCAGTATACGCTATA | -0.637
30 | GCTCGGAGGACAAAGTCAGAGCTTTGTCCGTAGA | -0.556
31 | GCGACTGGGGCAAAGCAGGTTATCATAAGGTTGG | 0.334
32 | TCTGCTAGGTCAGTTGGTCAGTTAACGAGCTGCC | 0.0446
33 | AAATGTAGGTTATCGGGTCATTCAGTTTGCGCAT | 5.22
34 | ATTTGTAGGTTAGCTGGGGTCATTCAGACTAGGC | 6.42
35 | CAAACTAGGTCACCGGAAGGTCAATGTCCGCATG | 5.36
36 | ATCTCTAGGTAACAAGTTTAGTGAAAGAGAGGAC | 0.823
37 | TCTAGTTGGTCACGGAGGTCACAGACGACGGGTA | 5.81
38 | ATCGAAAGGTCGAAGTTGAGTATACCCACCCGAA | 3.08
39 | TCTATTAGTTGAAGGGCAACGGACGAGTCCGTTT | 1.06
40 | GCGACTGGGGCATCAGCAAGTTACCATAACTTAA | -0.37
